For the test, the system named is Vero E6 infected with SARS-CoV-2. Put plainly: inhibition of SARS-CoV-2 cytopathic effect; higher = more antiviral protection, active = above 15. The note with it: 48 h.

Unmarked numbers belong to inactive results.

`NCCCCN` [putrescine]: the “inhibition of SARS-CoV-2 cytopathic effect” value (“inhibition” below) (1 nM) was 2.4%; the “inhibition” value (8.33 nM) was 3.44%; the “inhibition” value (100 nM) was -0.12%; the “inhibition” value (833.33 nM) was 4.47%; the “inhibition” value (10000 nM) is 0.82%.
`CC(=O)N(CC(O)CO)c1c(I)c(C(=O)NCCO)c(I)c(C(=O)NCC(O)CO)c1I` (stereo not given) [ioxilan]: the “inhibition” value (1 nM) is 1.8%; the “inhibition” value (8.33 nM) was 0.19%; the “inhibition” value (100 nM) is -2.31%; the “inhibition” value (833.33 nM) was -1.98%; the “inhibition” value (10000 nM) was -0.58%.
The corresponding values for `Cc1ccc2c(c1)[C@H]1CN(C)CC[C@H]1N2` [stobadine] are 1.95%, 2.65%, 1.27%, 1.23% and -0.96%.
As to `COc1cc(OC)nc(O[C@H](C(=O)O)C(OC)(c2ccccc2)c2ccccc2)n1` [darusentan], the “inhibition” value (1 nM) was 0.26%; the “inhibition” value (8.33 nM) was -0.2%; the “inhibition” value (100 nM) was 0.62%; the “inhibition” value (833.33 nM) was -2.26%; the “inhibition” value (10000 nM) was -0.49%.
On to `CCN(CC)C(=S)S` [ditiocarb-sodium-trihydrate], for which the “inhibition” value (1 nM) is 0.85%; the “inhibition” value (8.33 nM) was -0.21%; the “inhibition” value (100 nM) is 0.86%; the “inhibition” value (833.33 nM) was -0.23%; the “inhibition” value (10000 nM) is 23.6% (active).
For `CNC(=C[N+](=O)[O-])NCCSCc1ccc(CN(C)C)o1` [ranitidine], the “inhibition” value runs as follows: (1 nM) 2.45%; (8.33 nM) 2.26%; (100 nM) 2.56%; (833.33 nM) 0.8%; (10000 nM) 1.08%.
Turning to `CNC(=O)[C@H]1O[C@@H](n2cnc3c(NCc4cccc(I)c4)ncnc32)[C@H](O)[C@@H]1O`, the “inhibition” value (1 nM) is 0.17%; the “inhibition” value (8.33 nM) was 0.13%; the “inhibition” value (100 nM) was -0.04%; the “inhibition” value (833.33 nM) was 0.25%; the “inhibition” value (10000 nM) was -2.76%.
Turning to `CC(C)CCC[C@@H](C)[C@H]1CC[C@H]2[C@@H]3CC=C4C[C@@H](O)CC[C@]4(C)[C@H]3CC[C@]12C` [cholesterol], the “inhibition” value (1 nM) was -1.33%; the “inhibition” value (8.33 nM) was 1.96%; the “inhibition” value (100 nM) was 1.08%; the “inhibition” value (833.33 nM) is -1.83%; the “inhibition” value (10000 nM) was 2.29%.
For the compound `CNCCN(C)Cc1c[nH]nc1-c1ccc(O[C@H]2C[C@H](OCCC3CCOCC3)C2)cc1`, the “inhibition” value by setting is: (1 nM) 0.46%; (8.33 nM) -0.78%; (100 nM) 4.05%; (833.33 nM) 1.11%; (10000 nM) 1.7%.
On to `NCC(=O)N[C@@H](CCC(N)=O)C(=O)O`, for which the “inhibition” value was 0.35% (1 nM); -1.25% (8.33 nM); -2.03% (100 nM); 2.57% (833.33 nM); -2.42% (10000 nM).
Consider `COc1cc([C@@H]2c3cc4c(cc3[C@@H](O[C@@H]3O[C@@H]5CO[C@@H](C)O[C@H]5[C@H](O)[C@H]3O)[C@H]3COC(=O)[C@H]23)OCO4)cc(OC)c1O` [etoposide], for which the “inhibition” value is 6.79% (1 nM); -0.79% (8.33 nM); -0.58% (100 nM); -2.82% (833.33 nM); 4.17% (10000 nM).
The corresponding values for `COc1cc([S+](C)[O-])ccc1-c1nc2cccnc2[nH]1` (stereo not given) [sulmazole] are -0.6%, 3.93%, 0.23%, -1.34% and -0.68%.
Consider `CN1C(=O)N(c2cc(Cl)cc(Cl)c2)C(=O)[C@@]1(C)Cc1ccc(Br)cc1`, for which the “inhibition” value (1 nM) was -0.07%; the “inhibition” value (8.33 nM) was -0.29%; the “inhibition” value (100 nM) was -0.15%; the “inhibition” value (833.33 nM) was -1.61%; the “inhibition” value (10000 nM) is -5.8%.
For the compound `O=C1[C@H](CC[C@H](O)c2ccc(F)cc2)[C@@H](c2ccc(O)cc2)N1c1ccc(F)cc1` [ezetimibe], the “inhibition” value is 0.31% (1 nM); 0.64% (8.33 nM); -0.99% (100 nM); 2.19% (833.33 nM); 5.44% (10000 nM).
Consider `CN[C@H](CC(C)C)C(=O)N[C@H]1C(=O)N[C@@H](CC(N)=O)C(=O)N[C@H]2C(=O)N[C@H]3C(=O)N[C@H](C(=O)N[C@H](C(=O)O)c4cc(O)cc(O)c4-c4cc3ccc4O)[C@H](O)c3ccc(c(Cl)c3)Oc3cc2cc(c3O[C@@H]2O[C@H](CO)[C@@H](O)[C@H](O)[C@H]2O[C@H]2C[C@](C)(N)[C@H](O)[C@H](C)O2)Oc2ccc(cc2Cl)[C@H]1O`, for which the “inhibition” value was 0.55% (1 nM); 1.31% (8.33 nM); -0.56% (100 nM); 3.7% (833.33 nM); 0.87% (10000 nM).
For the compound `COC(=O)[C@H](CC(C)C)NC(=O)c1ccc(NC[C@@H](N)CS)cc1-c1cccc2ccccc12`, the “inhibition” value reads like this: (1 nM) -1.19%; (8.33 nM) 4.63%; (100 nM) -0.9%; (833.33 nM) -1.25%; (10000 nM) -4.69%.
Consider `CCN(CC)C(=O)N[C@H]1C=C2c3cccc4[nH]cc(c34)C[C@H]2N(C)C1` [lisuride], for which the “inhibition” value is, setting by setting: (1 nM) -0.02%; (8.33 nM) 2.67%; (100 nM) 0.39%; (833.33 nM) 7.27%; (10000 nM) -0.37%.
For the compound `O=c1c(O)c(-c2ccc(O)c(O)c2)oc2cc(O)cc(O)c12` [quercetin], the “inhibition” value (1 nM) was 1.33%; the “inhibition” value (8.33 nM) is 0.85%; the “inhibition” value (100 nM) is 0.21%; the “inhibition” value (833.33 nM) was 1.78%; the “inhibition” value (10000 nM) was 3.03%.
With `CN[C@@H](C)[C@H](O)c1ccccc1` [ephedrine], the “inhibition” value reads like this: (1 nM) -1.32%; (8.33 nM) -0.23%; (100 nM) 1.57%; (833.33 nM) 3.01%; (10000 nM) -0.52%.
The corresponding values for `Nc1ccc(C(=O)O)cc1` [potassium-p-aminobenzoate] are -5.31%, -2.38%, -5.27%, -0.2% and -5%.
For the compound `O=C(NCCS(=O)(=O)c1ccc(C(F)(F)F)cn1)c1ccc(Cl)cc1`, the “inhibition” value is, setting by setting: (1 nM) 4.56%; (8.33 nM) -1.99%; (100 nM) 5.99%; (833.33 nM) 1.04%; (10000 nM) 1.56%.
The corresponding values for `C=CC(C)(C)c1cc(/C=C/C(=O)c2ccc(O)cc2)c(OC)cc1O` [licochalcone-A] are -0.14%, 0.43%, -0.55%, -9.62% and 8.6%.
The corresponding values for `CCC(=O)O[C@H]1[C@H](O[C@@H]2[C@@H](C)[C@H](O[C@H]3C[C@@](C)(OC)[C@@H](O)[C@H](C)O3)[C@@H](C)C(=O)O[C@H](CC)[C@@](C)(O)[C@H](O)[C@@H](C)C(=O)[C@H](C)C[C@@]2(C)O)O[C@H](C)C[C@@H]1N(C)C` [erythromycin-estolate] are -0.2%, 1.07%, 2.51%, 2.85% and -0.99%.

The record behind these values is the supplement of paper PMC13380429.
